The source of these data is ChEMBL document CHEMBL1961873, “Compounds: GSK PKIS; Assays: Nanosyn kinase panel” (2012).

“And” between values parts separate entries of the source, which are not always exact repeats. Equal entries are not always repeated.

The inhibition is how much of the control response was suppressed. Read a low inhibition as a response near the control.
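Further: values are mean percent inhibition of PDGFRA.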

The target in the assay is Platelet-derived growth factor receptor alpha (Homo sapiens) (UniProt P16234). To be noted: at 1 µM.
Sequence of Platelet-derived growth factor receptor alpha (Homo sapiens) (P16234 whole entry): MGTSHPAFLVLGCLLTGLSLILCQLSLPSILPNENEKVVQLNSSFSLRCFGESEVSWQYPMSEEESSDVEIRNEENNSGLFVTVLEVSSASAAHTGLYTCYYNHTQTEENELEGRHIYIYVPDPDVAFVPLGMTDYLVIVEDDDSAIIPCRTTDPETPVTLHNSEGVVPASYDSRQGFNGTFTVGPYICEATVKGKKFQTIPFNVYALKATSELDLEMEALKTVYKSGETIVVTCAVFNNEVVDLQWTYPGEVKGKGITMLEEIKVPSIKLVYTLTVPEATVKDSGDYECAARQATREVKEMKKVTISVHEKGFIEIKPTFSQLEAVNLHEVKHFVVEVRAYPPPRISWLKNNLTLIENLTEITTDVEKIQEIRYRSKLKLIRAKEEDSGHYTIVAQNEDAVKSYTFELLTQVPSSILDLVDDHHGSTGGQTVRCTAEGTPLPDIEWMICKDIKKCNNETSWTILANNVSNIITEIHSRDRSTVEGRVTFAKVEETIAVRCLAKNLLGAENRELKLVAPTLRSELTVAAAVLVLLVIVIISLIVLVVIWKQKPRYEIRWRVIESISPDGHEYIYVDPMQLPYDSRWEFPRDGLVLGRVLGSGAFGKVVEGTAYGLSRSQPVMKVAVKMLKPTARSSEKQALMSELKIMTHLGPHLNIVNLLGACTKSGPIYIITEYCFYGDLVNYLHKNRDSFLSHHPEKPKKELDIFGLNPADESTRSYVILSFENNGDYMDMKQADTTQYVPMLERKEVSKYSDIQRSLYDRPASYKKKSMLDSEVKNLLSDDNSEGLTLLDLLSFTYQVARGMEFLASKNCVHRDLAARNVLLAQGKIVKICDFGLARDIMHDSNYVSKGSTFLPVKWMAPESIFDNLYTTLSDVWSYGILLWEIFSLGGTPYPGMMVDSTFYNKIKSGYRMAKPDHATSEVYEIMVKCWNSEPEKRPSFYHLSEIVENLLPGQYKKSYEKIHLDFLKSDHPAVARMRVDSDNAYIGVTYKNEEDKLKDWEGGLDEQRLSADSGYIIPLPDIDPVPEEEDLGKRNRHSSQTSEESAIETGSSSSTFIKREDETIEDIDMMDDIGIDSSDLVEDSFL
Turning to `COc1ccc(Nc2ncc(-c3ccccc3)o2)cc1OC`, the inhibition stood at 68.6%.

`CCS(=O)(=O)c1ccc(OC)c(Nc2ncc(-c3cccc(C(C)=O)c3)o2)c1` returned an inhibition of 68%.

With `CS(=O)(=O)Nc1ccc(-c2ccc3c(NC(=O)C4CC4)n[nH]c3c2)cc1`, the inhibition turned out to be 28.5%.

Take `CS(=O)(=O)CCNCc1ccoc1-c1ccc2ncnc(Nc3ccc(OCc4ccccc4)cc3)c2c1`: the inhibition turned out to be 15.1%.

The compound `NS(=O)(=O)c1ccc(N/N=C2\C(=O)Nc3ccc(C(=O)NCc4ccncc4)cc32)cc1` displayed an inhibition of 69.4%.

With `CN1CCC(C(=O)Nc2n[nH]c3nc(-c4ccc(O)cc4)c(Br)cc23)CC1`, the inhibition is 27.9% and 21.1%.

As for `CN1CCN(Cc2ccc(-c3cc4ncnc(Nc5ccc(OCc6cccc(F)c6)c(Cl)c5)c4s3)o2)CC1`, the inhibition was 16.9% and 23.4%.

Compound `COc1cc2c(cc1Nc1nc(Nc3cccc(F)c3C(N)=O)c3cc[nH]c3n1)N(C(=O)CN1CCN(C(C)C)CC1)CC2` registered an inhibition of 15.2%.

`COc1cccc(-n2ncc3c(N/N=C/c4ccc(C(=O)NCCN(C)C)cc4)ncnc32)c1` yielded an inhibition of 74.1%.

`CN(c1ccc(NC(=O)NCCN2CCOCC2)cc1)c1ccnc(Nc2ccc(CS(C)(=O)=O)cc2)n1` gave an inhibition of 84.4%.

For `Cc1nnc(-c2cccc(-c3ccc(C(=O)NCC4CC4)cc3)c2)o1`, the inhibition came out at 15.2%.

Consider `Cc1cc(O)cc(C)c1/C=C/c1cncc(C(N)=O)c1`, for which the inhibition turned out to be 39.4%.

As to `FC(F)(F)CNc1nccc(-c2cnn3ncccc23)n1`, the inhibition is 10.1%.

On to `NC(=O)c1ccc2c(-c3ccnc(NCCCO)n3)c(-c3ccc(F)cc3)nn2c1`, for which the inhibition is 16.9%.

Compound `COc1ccc2ncn(-c3cc(O[C@H](C)c4ccccc4C(F)(F)F)c(C(N)=O)s3)c2c1` had an inhibition of 35.4%.
